Reference: PubChem BioAssay AID1159580 (chemical genetic matrix, 2015)
Values joined by “and” are separate entries in the source; they are usually repeats but may differ in a detail not shown here. Equal values may be shown once. The whole screen tested about 5,500 compounds, of which about 2,000 (36%) were called active. About 18% were inconclusive and are not listed. Cut-off read from the data, not from the text of the source: active = normalized growth mostly below about 0.91 (no sharp cut-off); inconclusive = no clear call, values can overlap the other calls; inactive = mostly above about 0.92. This is one part of the list.

Assay: chemical genetic growth profiling, strain panel (AID 1159580);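 note: tested at 20 µM; growth read once vehicle control cultures reached saturation at 30 °C; 1 = growth at the plate median or of vehicle wells; lower values mean less growth of the strain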
Details: S. cerevisiae deletion strains, growth OD

Measured: normalized growth

CC(N)C(=O)OC(C)(C)Cc1ccc(Cl)cc1 (stereo unspecified)
inactive: locus YAL013W, strain DEP1, active compounds read low 0.986 and 1.01 | locus YAL021C, strain ccr4, active compounds read low 1.03 | locus YAL026C, strain drs2, active compounds read low 1.03 | locus YAL030W, strain snc1, active compounds read low 1.01 | locus YAL040C, strain CLN3, active compounds read low 1 | locus YBL061C, strain skt5, active compounds read low 1.02 | locus YBR009C, strain hhf1, active compounds read low 1.06 | locus YBR021W, strain FUR4, active compounds read low 0.943 | locus YBR023C, strain chs3, active compounds read low 1.02 | locus YBR171W, strain sec66, active compounds read low 1.02 | locus YBR229C, strain ROT2, active compounds read low 0.957 | locus YBR231C, strain swc5, active compounds read low 1.01 | locus YBR279W, strain paf1, active compounds read low 1.01 | locus YCL011C, strain gbp2, active compounds read low 1.01 | locus YCL016C, strain dcc1, active compounds read low 1.01 | locus YCL029C, strain bik1, active compounds read low 0.987 | locus YCL061C, strain MRC1 (second series), active compounds read low 0.995 | locus YCL061C, strain MRC1, active compounds read low 1.02 | locus YCL069W, strain vba3, active compounds read low 1.01 | locus YCR088W, strain abp1, active compounds read low 1.01 | locus YDL005C, strain med2, active compounds read low 1.03 | locus YDL035C, strain GPR1, active compounds read low 0.98 | locus YDL040C, strain nat1, active compounds read low 1 | locus YDL074C, strain BRE1, active compounds read low 0.988 | locus YDL101C, strain DUN1, active compounds read low 0.983 | locus YDL134C, strain PPH21, active compounds read low 0.984 | locus YDL185W, strain tfp1, active compounds read low 0.996 | locus YDL192W, strain arf1, active compounds read low 0.983 | locus YDR001C, strain nth1, active compounds read low 1.02 | locus YDR069C, strain doa4, active compounds read low 1.03 | locus YDR101C, strain arx1, active compounds read low 0.983 | locus YDR137W, strain rgp1, active compounds read low 1.05 | locus YDR150W, strain NUM1, active compounds read low 0.96 | locus YDR159W, strain sac3, active compounds read low 1.01 | locus YDR162C, strain NBP2, active compounds read low 0.985 | locus YDR195W, strain ref2 0.97 | locus YDR297W, strain sur2, active compounds read low 1.01 | locus YDR318W, strain mcm21, active compounds read low 0.996 | locus YDR334W, strain swr1, active compounds read low 1.02 | locus YDR335W, strain msn5, active compounds read low 1.02 | locus YDR363W, strain ESC2, active compounds read low 0.999 | locus YDR388W, active compounds read low 0.989 | locus YDR392W, strain spt3, active compounds read low 1.03 | locus YDR502C, strain sam2, active compounds read low 0.991 | locus YEL003W, strain gim4, active compounds read low 1.01 | locus YEL037C, strain rad23, active compounds read low 1.01 | locus YEL061C, strain CIN8 (second series), active compounds read low 1.02 | locus YEL061C, strain CIN8, active compounds read low 0.977 | locus YER002W, strain NOP16, active compounds read low 1.02 | locus YER015W, strain faa2, active compounds read low 1.01 | locus YER016W, strain bim1, active compounds read low 1.01 | locus YER110C, active compounds read low 0.972 | locus YER111C, strain swi4, active compounds read low 1.03 | locus YER155C, strain BEM2 (second series), active compounds read low 0.996 | locus YER155C, strain BEM2, active compounds read low 1 | locus YER167W, strain BCK2, active compounds read low 1.01 | locus YFR010W, strain ubp6, active compounds read low 1.03 | locus YGL078C, strain dbp3, active compounds read low 0.983 | locus YGL086W, strain mad1, active compounds read low 0.975 | locus YGL167C, strain pmr1, active compounds read low 1.01 | locus YGL173C, strain kem1, active compounds read low 1.04 | locus YGL227W, strain vid30, active compounds read low 1.01 | locus YGL240W, strain doc1, active compounds read low 1.02 | locus YGL248W, strain PDE1, active compounds read low 0.984 | locus YGL253W, strain hxk2, active compounds read low 1.01 | locus YGR078C, strain PAC10, active compounds read low 0.982 | locus YGR135W, strain pre9, active compounds read low 0.994 | locus YGR229C, strain SMI1, active compounds read low 0.996 | locus YGR252W, strain gcn5, active compounds read low 0.882 | locus YHR013C, strain ard1, active compounds read low 1.04 | locus YHR027C, strain rpn1, active compounds read low 1.01 | locus YHR030C, strain SLT2, active compounds read low 0.982 and 1.03 | locus YHR079C, strain IRE1 (second series), active compounds read low 0.994 | locus YHR079C, strain IRE1, active compounds read low 1.03 | locus YHR094C, strain hxt1, active compounds read low 0.995 | locus YHR129C, strain ARP1, active compounds read low 0.997 | locus YHR142W, strain chs7, active compounds read low 1.04 | locus YHR200W, strain rpn10, active compounds read low 0.987 | locus YIL066C, strain RNR3, active compounds read low 0.965 | locus YIL073C, strain SPO22, active compounds read low 1.02 | locus YIL125W, strain kgd1, active compounds read low 0.984 | locus YIR030C, strain dcg1, active compounds read low 0.977 | locus YJL092W, strain hpr5, active compounds read low 1.02 | locus YJL095W, strain BCK1 (second series), active compounds read low 1 | locus YJL095W, strain BCK1, active compounds read low 1.02 and 1.01 | locus YJL115W, strain asf1, active compounds read low 1.02 | locus YJL129C, strain trk1, active compounds read low 1.03 | locus YJL134W, strain LCB3, active compounds read low 0.983 | locus YJL154C, strain vps35, active compounds read low 1.01 | locus YJL164C, strain tpk1, active compounds read low 1.03 | locus YJL166W, strain qcr8, active compounds read low 1.04 | locus YJL168C, strain set2, active compounds read low 0.989 | locus YJL187C, strain SWE1 (second series), active compounds read low 0.978 | locus YJL187C, strain SWE1, active compounds read low 1.01 | locus YJR043C, strain POL32, active compounds read low 1.02 | locus YJR066W, strain TOR1, active compounds read low 0.971
